ER stress surv: ER stress cell death inhibition; CSM14.1 thapsigargin ER stress survival, ATP luminescence; relative survival (cellular ATP), % at 15 µg/mL (by protocol); hit rate 0.33% among 48,000;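 active = survival measured by cellular ATP above 50% at 15 µg/ml in the first screen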;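 also: cell death triggered by about 15 µM thapsigargin; ATP read 24 h after thapsigargin was added; plate controls were thapsigargin with DMSO for no effect and DMSO without thapsigargin for full effect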
* = called active by the depositor. The full list was thinned out, with hits kept by preference.

SMILES | ER stress surv
O=C1CC(c2ccccc2)CC2=C1C(c1ccccc1Cl)Nc1ccccc1N2 (centres undefined) | -5
COc1cc(NC(=O)c2ccccc2Br)ccc1NC(=O)c1cc2ccccc2o1 | 0
CCCCOc1ccccc1C1Nc2ccccc2NC2=C1C(=O)CC(c1ccccc1)C2 (centres undefined) | 53*
Cc1cc(C)cc(NC(=O)CN(c2ccc(Cl)cc2)S(C)(=O)=O)c1 | 8
CC(C)(C)c1ccc(C(=O)N2N=C(c3cccnc3)CC2(O)C(F)(F)F)cc1 (centres undefined) | 55*
Cc1cc(NC(=O)c2ccc(-c3ccc(Br)cc3)o2)ccc1NC(=O)c1ccco1 | -8
COc1cccc2cc(-c3nc(-c4cc5cc(Br)ccc5oc4=O)cs3)c(=O)oc12 | 0
CCn1c2ccccc2c2cc(CN3CCN(C(=O)CC(C)C)CC3)ccc21 | 63*
CC(C)(C)c1cc(C(=O)N/N=C/C=C/c2ccccc2)n[nH]1 | 5
COc1ccc(C(=O)Nc2nc(C)c(C(C)=O)s2)cc1 | 0
O=C1c2ccccc2C(=O)N1c1ncc(Cc2cccc(Cl)c2Cl)s1 | -1
CCN(CC)CCCOc1ccc(C)cc1C(C)(C)C | -4
O=C(COc1ccc2ccccc2c1)Nc1cccc(NC(=O)c2ccc(Cl)cc2Cl)c1 | 50*
COc1nc2nonc2nc1Nc1ccc(C)cc1 | -2
O=C(Cc1ccccc1)Nc1ccc2nn(-c3cccc4ccccc34)nc2c1 | 4
CC1CC(Nc2ccccc2)c2ccccc2N1C(=O)c1cccc(Br)c1 (centres undefined) | 6
CCC(Oc1ccccc1)C(=O)N1CCN(C(c2ccccc2)c2ccccc2)CC1 (centres undefined) | 47
Cc1cccc(/C=N/N2CCN(Cc3ccc(Cl)cc3)CC2)c1 | 8
COc1ccc(C2CC(=O)C3=C(C2)Nc2ccccc2NC3c2ccccc2)cc1 (centres undefined) | 19
Cc1ccc(N(Cc2ccc(C(=O)N/N=C/c3ccc(OC4CSC4)cc3)cc2)S(C)(=O)=O)cc1C | 43
CSc1nc(NC(N)=O)c2c3c(sc2n1)CC(C(C)(C)C)CC3 (centres undefined) | 58*
O=C(c1ccc(-c2ccccc2)cc1)N1CCN(Cc2ccc(Cl)cc2)CC1 | 98*
CC(=O)Nc1ccc(NC(=O)c2ccc(CN3CCOCC3)cc2)cc1 | 1
COc1ccc(C(=O)NCCOc2ccccc2OC)cc1OC | -3
CC1(C)CC(=O)C2=C(C1)Nc1ccccc1NC2c1cccc(F)c1 (centres undefined) | 0
SMILES | ER stress surv
Cc1ccc(C(CC(=O)C(C)C)C2C(=O)c3ccccc3C2=O)cc1 (centres undefined) | 3
O=[N+]([O-])c1ccc2c(c1)S(=O)(=O)NC2=NCc1ccccc1 | 2
CCOc1cc(C2Nc3ccccc3NC3=C2C(=O)CC(c2ccc(OC)cc2)C3)cc(Br)c1O (centres undefined) | 64*
CCn1c2ccccc2c2cc(C3C(C(=O)OCC4CCCO4)=C(C)NC4=C3C(=O)CCC4)ccc21 (centres undefined) | 96*
Cc1ccc(Cl)cc1NS(=O)(=O)c1ccc(Cl)cc1 | 19
O=C1CC(c2ccccc2)CC2=C1C(c1ccc(Cl)c(Cl)c1)Nc1ccccc1N2 (centres undefined) | 6
COc1ccc2ccccc2c1-c1nnc2ccc3ccccc3n12 | 7
COc1cc(/C=N\n2c(C)nnc2C)ccc1OCc1ccccc1 | 3
CCOc1cc(/C=N/n2cnnc2)cc(Cl)c1O | 0
COc1cc(OC)c(OC)cc1CN1CCN(C(=O)c2ccc(OC)c(OC)c2)CC1 | 2
O=C(NCC1CCCO1)/C(=C/c1ccc(-c2ccccc2Cl)o1)NC(=O)c1ccccc1 (centres undefined) | 87*
COc1ccc(C2Nc3ccccc3NC3=C2C(=O)CC(c2ccccc2)C3)c(OC)c1 (centres undefined) | 7
CCOc1cccc(C2Nc3ccccc3NC3=C2C(=O)CC(c2ccc(OC)cc2)C3)c1 (centres undefined) | 106*
COc1ccc(C2CC(=O)C3=C(C2)Nc2ccccc2NC3c2c(F)cccc2F)cc1 (centres undefined) | 5
CCCOC(=O)C1=C(C)NC2=C(C(=O)CC(c3ccc(OC)cc3)C2)C1c1ccc(OCc2ccccc2)c(OC)c1 (centres undefined) | 6
CSc1ccc(C2Nc3ccccc3NC3=C2C(=O)CC(C)(C)C3)cc1 (centres undefined) | 11
COc1ccc(C2Nc3ccc(C(=O)c4ccccc4)cc3NC3=C2C(=O)CCC3)cc1 (centres undefined) | -1
Cc1cc(C)c(OCCCCn2ccnc2)c(C)c1 | -4
COc1ccc(CCN=CC2=C(O)CC(c3ccccc3)CC2=O)cc1OC (centres undefined) | 8
CCn1c2ccccc2c2cc(CN3CCN(Cc4ccc(OC)c(Br)c4)CC3)ccc21 | 2
CCOc1ccccc1N1CCN(C(=O)c2cc(OC)c(OC)c(OC)c2)CC1 | -4
Cc1c(NC(=O)c2cc([N+](=O)[O-])ccc2Cl)cccc1-c1nc2ccccc2s1 | -3
CCOC(=O)c1c(C)oc2ccc(OC(=O)c3ccc(C)cc3)cc12 | 4
COc1ccc(C(=O)N/C(=C\c2ccc(Cl)cc2)C(=O)NCC2CCCO2)cc1 (centres undefined) | 0
CCOc1ccc(S(=O)(=O)N(CC(=O)Nc2ccccc2C)c2ccc(C)cc2)cc1 | 12
SMILES | ER stress surv
Clc1cccc(Nc2nc3c(s2)CCCC3)c1 | 0
COc1ccc(S(=O)(=O)N2CCN(Cc3cccc(Oc4ccccc4)c3)CC2)cc1 | 18
COc1ccc2c(c1)/C(=N/OC(=O)c1ccc(OC)c(OC)c1)CCC2 | 8
COc1ccccc1C1Nc2ccccc2NC2=C1C(=O)CC(c1ccccc1)C2 (centres undefined) | 0
O=C(CCCN1C(=O)/C(=C/c2ccc(F)cc2)SC1=S)Nc1cccc(C(=O)O)c1 | 0
CCOc1ccc(-n2c(CN3C(=O)c4ccccc4C3=O)nc3ccccc3c2=O)cc1 | -2
O=C(Nc1cccc(S(=O)(=O)c2cccc(NC(=O)c3cccs3)c2)c1)c1cccs1 | 113*
O=C(CC1SC(=Nc2ccccc2)N(c2ccccc2)C1=O)Nc1ccc(F)cc1 (centres undefined) | 2
CCn1c2ccccc2c2cc(CN3CCN(C(=O)c4cc(OC)c(OC)c(OC)c4)CC3)ccc21 | 113*
FC(F)(F)c1ccc2nnc(-c3cc(Br)ccc3OCc3ccccc3)n2c1 | 2
N#C/C(=C\c1ccc(-c2ccc(Cl)c(C(=O)O)c2)o1)C(=O)NCC1CCCO1 (centres undefined) | 12
CC(C)(C)c1ccc(C(=O)N2N=C(c3ccc([N+](=O)[O-])cc3)CC2(O)C(F)(F)F)cc1 (centres undefined) | 12
COc1cc2c(cc1NCc1ccncc1)oc1ccccc12 | 93*
O=C(COc1ccc2ccccc2c1)Nc1ccc(Cl)c(Cl)c1 | 0
COc1cccc(OCCOc2ccc(/C=C3/SC(=S)N(Cc4ccccc4)C3=O)cc2)c1 | 7
COc1ccc(C(C)=O)cc1N1C(=O)C=CC1=O | -7
